A selection: hits, their analogues and other compounds. The true share with any hit is near 0.7%.
Epigenetic reg: regulators of epigenetic silencing causing reporter derepression in mouse cells. 280,000 compounds, 0.2% hits. murine LDR cells, GFP reporter derepression, 30 h. Potency, µM (titrated, usually from 53.9 µM), usual class: activators; also: nearly all actives have a fitted effect of over 60% in size
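Murine LDR cells bearing a silenced CMV-driven GFP reporter were exposed to compound for 30 h at 37 C. After PBS washes, GFP-positive cells (20-120 um objects) counted by laser-scanning microplate cytometry.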
PINK1 expr mod: modulators of PINK1 expression; PINK1 immunofluorescence, high-content cytometry, 24 h; Potency, µM (titrated, usually from 76.6 µM), usual class: activators; 410,000 compounds, 0.2% hits; AID 624263; active = well fitted activation curve with a large enough effect; inconclusive = small, poorly fitted or top-dose-only effect; cell line not stated here; also: nearly all actives have a fitted effect of over 65% in size
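PINK1 protein, normally rapidly degraded, was detected by immunofluorescence after 24 hour compound treatment of a stable cell line. Titration data (5 concentrations) came from laser-scanning cytometry, with CCCP-treated wells as controls.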
Vif-APOBEC3G blk: Vif-A3G binding inhibition. Q9HC16. HeLa A3G-eYFP + Vif (tagged APOBEC3G with the HIV-1 protein that degrades it), YFP fluorescence, overnight. Potency, µM (titrated, usually from 46.1 µM), most hits filed as inhibitors. 410,000 compounds, 0.076% hits. AID 602310; also: nearly all actives have a fitted effect of over 60% in size
Target sequence (Q9HC16 whole entry, looked up): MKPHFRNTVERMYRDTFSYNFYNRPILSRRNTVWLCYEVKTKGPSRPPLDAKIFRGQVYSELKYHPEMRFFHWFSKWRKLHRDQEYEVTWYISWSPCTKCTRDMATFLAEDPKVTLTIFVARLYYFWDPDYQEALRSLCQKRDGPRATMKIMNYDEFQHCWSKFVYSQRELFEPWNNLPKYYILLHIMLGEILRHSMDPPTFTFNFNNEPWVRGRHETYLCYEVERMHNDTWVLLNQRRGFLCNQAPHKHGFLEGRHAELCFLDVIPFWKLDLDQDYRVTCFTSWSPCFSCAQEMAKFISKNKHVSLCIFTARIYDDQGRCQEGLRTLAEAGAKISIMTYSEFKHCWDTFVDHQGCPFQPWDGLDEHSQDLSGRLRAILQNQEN
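HeLa cells stably expressing Vif and C-terminally eYFP-tagged A3G, seeded overnight at 37 deg C, then exposed to compound by pintool overnight at 37 deg C. Rise in yellow fluorescence (Ex 488/Em 500-530, Acumen) marks blocked Vif-driven A3G degradation.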
Vif-A3F inh: blocks the Vif interaction with APOBEC3F | HeLa A3F-eYFP + Vif (tagged APOBEC3F with the HIV-1 protein that degrades it), YFP fluorescence increase | Potency, µM (highest dose often 46.1 µM) | 390,000 compounds, 0.2% hits; also: nearly all actives have a fitted effect of over 65% in size
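HeLa cells stably expressing A3F-eYFP plus Vif, plated and incubated overnight at 37 deg C, then exposed to compounds overnight at 37 deg C. Blocked degradation read as raised yellow fluorescence (Ex 488/Em 500-530).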
GLS inhibitor: inhibitors of human glutaminase (GLS); AID 624170; Potency, µM (doses to about 45.5 µM), hits mostly inhibitors; O94925; GLS enzymatic activity, qHTS titration; 410,000 compounds, 0.21% hits
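hKGA in 45 mM KH2PO4 pH 8.2, 0.02% Tween-20 with pin-transferred compounds; 1 mM L-glutamine (stock) plus glutamate oxidase/HRP/Amplex Red coupling added. Fluorescence read initially and after 30 min at RT.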
Of the large screens only hits and unclear results are named; the others gave an inactive call. Unless noted, calls follow the shape of the dose curve; as a rule, active = well fitted curve in the direction sought with a large enough effect; inconclusive = small, poorly fitted or top-dose-only effect, or another doubt; inactive = no such curve, though single readings can be large; an effect the other way counts as inactive or inconclusive.

O=c1c2cc([N+](=O)[O-])ccc2sn1-c1ccccc1	Vif-A3F inh inconclusive, GLS inhibitor 10µM (no result: Epigenetic reg)
Cc1cc(O)ccc1N/C=C(\C#N)c1nc2ccccc2o1	PINK1 expr mod inconclusive
O=C(N/N=C/C1=C(N2CCOCC2)C(=C\c2ccccc2)/CC1)Nc1ccccc1	none
O=[N+]([O-])c1cc(C(F)(F)F)ccc1NCCNC(=S)Nc1ccc(Cl)cc1	PINK1 expr mod 13µM
OCC1OC(OC2C(CO)OC(OC3C(CO)OC(O)C(O)C3O)C(O)C2O)C(O)C(O)C1O (stereo not drawn)	none (no result: Epigenetic reg, PINK1 expr mod, Vif-APOBEC3G blk, Vif-A3F inh)
Clc1cccc(Cc2c(-c3ccco3)nc3ccc(Br)cn23)c1	Vif-APOBEC3G blk inconclusive, GLS inhibitor 11µM (no result: Epigenetic reg, Vif-A3F inh)
CCOC(=O)C1CCN(S(=O)(=O)c2ccc(C(C)=O)cc2)CC1	PINK1 expr mod 11.2µM
CCN(CC)c1ccc(/C=C/c2cc(-c3ccccc3)c3ccccc3n2)cc1	Epigenetic reg 3.16µM, Vif-APOBEC3G blk inconclusive, Vif-A3F inh inconclusive
CCOC(=O)C1Nc2ccccc2C2c3ccccc3CC12 (stereo not drawn)	GLS inhibitor 14.1µM (no result: Epigenetic reg)
CCCNC(=O)CCc1cc(C(C)(C)C)c(O)c(C(C)(C)C)c1	none
CSc1ncccc1C(=O)NCC1Cc2cc(-c3cnccn3)cc(Cl)c2O1 (stereo not drawn)	none (no result: Epigenetic reg, Vif-APOBEC3G blk, Vif-A3F inh, GLS inhibitor)
Cn1cnnc1Sc1ccc(CN2CCOc3ccc(C4=Cc5ccccc5CC4)cc3C2)o1	none (no result: Epigenetic reg, Vif-APOBEC3G blk, Vif-A3F inh, GLS inhibitor)
O=C(NN1C(=O)/C(=C/c2ccc(O)cc2)SC1=S)c1ccccc1O	none (no result: Epigenetic reg)
CC(C(=O)Nc1ccc(C(=O)O)c(O)c1)N1C(=O)/C(=C\c2ccco2)SC1=S (stereo not drawn)	GLS inhibitor 17.8µM (no result: Epigenetic reg)
COc1cc2c3nnc(-c4ccc(F)cc4)c-3cn(Cc3ccccc3F)c2cc1OC	Epigenetic reg 6.31µM, PINK1 expr mod inconclusive, Vif-APOBEC3G blk inconclusive, Vif-A3F inh 25.1µM
COC(=O)[C@@H]1CCCN1C(=O)c1cnn(-c2ncc3c(n2)-c2ccccc2CCC3)c1C1CC1	none (no result: Epigenetic reg, Vif-APOBEC3G blk, Vif-A3F inh, GLS inhibitor)
COc1cccc(O)c1CN1CCC2(CC1)c1ccccc1[C@@H](NC(=O)c1ccsc1)[C@@H]2OC	none (no result: Epigenetic reg, Vif-APOBEC3G blk, Vif-A3F inh, GLS inhibitor)
CCN(CC)c1ccc(/C=C2\CCC(/C=N/NC(=O)c3ccc(=O)n(C)c3)=C2N2CCOCC2)cc1	Epigenetic reg inconclusive, Vif-APOBEC3G blk inconclusive, Vif-A3F inh inconclusive, GLS inhibitor 7.08µM
CCC(C)(C)C(=O)Nc1cc([N+](=O)[O-])ccc1Cl	none
Cc1[nH]c(=O)[nH]c(=S)c1C(=O)Nc1ccc(Cl)c(Cl)c1	GLS inhibitor 1.78µM (no result: Epigenetic reg)
COc1cccc(CN2CCC3(CCC(CNC(=O)c4ccccc4)O3)CC2)c1 (stereo not drawn)	none (no result: Epigenetic reg, Vif-APOBEC3G blk, Vif-A3F inh, GLS inhibitor)
O=C(NC(=S)Nc1ccc(N2CCCCC2)c(Cl)c1)c1ccc2c(c1)OCCO2	Vif-A3F inh 10µM
CCOc1ccc2nc(N3C(=O)CNC3=S)sc2c1	Vif-A3F inh inconclusive
C(=Cc1c[nH]c2ccccc12)c1nccc2ccccc12	Vif-APOBEC3G blk inconclusive, Vif-A3F inh 8.91µM (no result: Epigenetic reg)
O=c1oc(-c2ccc(O)c(O)c2)cc2cccc(O)c12	GLS inhibitor inconclusive (no result: Epigenetic reg)
CCCCN(CCCNC(=O)c1cc(Nc2cccc(SC)c2)nc2ccccc12)Cc1ccccc1	Epigenetic reg 35.5µM, Vif-APOBEC3G blk inconclusive
Oc1ccc(C=NNC(=S)Nc2ccc(F)cc2)c(O)c1	PINK1 expr mod inconclusive, Vif-APOBEC3G blk inconclusive, Vif-A3F inh 25µM (no result: Epigenetic reg)
Cc1ccc(NC(=O)CC(=O)c2ccc([N+](=O)[O-])cc2)cc1S(=O)(=O)Nc1cccc(Cl)c1	PINK1 expr mod 32µM
O=C(NC(c1cccnc1)C(F)(F)F)c1cnn(-c2nccc(-c3cccs3)n2)c1C1CC1 (stereo not drawn)	none (no result: Epigenetic reg, Vif-APOBEC3G blk, Vif-A3F inh, GLS inhibitor)
Cc1ccc(NC(=O)CO/N=C/c2ccc(N(C)C)cc2)cc1	Epigenetic reg inconclusive, Vif-APOBEC3G blk inconclusive, Vif-A3F inh 25.1µM
Cc1ccn2c(NC3CCCC3)c(-c3ccsc3)nc2c1	GLS inhibitor 7.08µM
COc1ccccc1OCc1nnc(SCC(=O)Nc2ccc(C)cc2)n1C	none
COC(=O)CSCc1nc2ccccc2[nH]c1=O	Epigenetic reg 25.1µM, Vif-A3F inh inconclusive
Cc1ccc(C(=O)/C=C/c2c[nH]c3ccccc23)cc1	Epigenetic reg inconclusive

Screening data deposited in PubChem by National Center for Advancing Translational Sciences (NCATS).
